LASV entry inh: Lassa virus entry inhibition. 300,000 tested, 1.2% active. Lassa virus pseudotype entry inhibition, cell reporter. Potency, µM (doses to about 37.9 µM), for inactives: at the highest dose activity change, negative = inhibition, hits mostly inhibitors; calls by dose curve; tested in HEK293 cells; note: potency is the fitted concentration of half-maximal effect; nearly all actives have a fitted effect of over 50% in size
FMDV antiviral: blocks foot and mouth disease virus | AID 1159524 | Potency, µM (titrated, usually from 57.9 µM), without a hit: at the top dose activity change, negative = inhibition, usual class: inhibitors | FMDV antiviral cell-based qHTS | 410,000 tested, 1.2% active; calls by dose curve; tested in HEK293T cells; note: read-out not given here; potency is the fitted concentration of half-maximal effect; nearly all actives have a fitted effect of over 45% in size
MARV entry inh: inhibitors of Marburg virus binding or cell entry. Marburg virus pseudotyped entry inhibition, cell reporter. Potency, µM (doses to about 37.8 µM), for the others: at the highest dose activity change, negative = inhibition, hits mostly inhibitors. 300,000 tested, 1.8% active; calls by dose curve; tested in HEK293 cells; note: potency is the fitted concentration of half-maximal effect
VACV mCherry inh: vaccinia inhibition (mCherry reporter). Vaccinia virus mCherry reporter infection, fluorescence. Potency, µM (series often up to 36.5 µM), without a hit: at the highest dose activity change, negative = inhibition, actives largely listed as inhibitors. 310,000 tested, 0.63% active; calls by dose curve; tested in A549 cells; note: potency is the fitted concentration of half-maximal effect; nearly all actives have a fitted effect of over 35% in size
HCMV inh: blocks human cytomegalovirus replication | HFF cells, HCMV-luciferase reporter, 72 h; hits give low values | activity change, negative = inhibition, % at 57.5 µM | 410,000 tested, 4.5% active; in the data active = activity change below about -60%; inconclusive = no clear call, values can overlap the other calls; inactive = above about -39%
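Steps: HFFs plated, 16 h 37C; compounds added; HCMV-luciferase added to MOI 1 PFU/cell; 72 h 37C; OneGlo reagent, 5 min room temperature; luminescence read, normalized to controls.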
Vaccinia Venus: vaccinia inhibition (Venus reporter). Potency, µM (highest dose often 36.5 µM), for inactives: top-dose activity change, negative = inhibition, most hits filed as inhibitors. AID 720580. 330,000 tested, 0.46% active. Vaccinia virus Venus reporter expression, fluorescence; calls by dose curve; tested in A549 cells; note: potency is the fitted concentration of half-maximal effect; nearly all actives have a fitted effect of over 30% in size
Active calls of the source: *; i = inactive; ? = inconclusive; / = not tested or not shown; [ ] = dose if it differs, or a comment. An excerpt weighted towards active compounds, which were near 6.5% of everything screened. % is set by controls: 0 for no effect and ±100 for the full control effect.

SMILES	LASV entry inh	FMDV antiviral	MARV entry inh	VACV mCherry inh	HCMV inh	Vaccinia Venus
CCn1c(=N)c(C(=O)NC2CCCCC2)cc2c(=O)n3cc(C)ccc3nc21	-22.8%[46.1 µM]	10.6%	2.3%[46.1 µM]	5.4%	8.4	-4.2%
Cc1onc(-c2c(F)cccc2Cl)c1C(=O)N1CCN(c2ncc(Br)cn2)CC1	?	28.2µM*	?	-29.4%	-3.9	-13.0%
COc1ccc(-n2c(=O)c3sc4ccccc4c3n(CC(=O)NCc3ccccc3)c2=O)cc1	-5.3%[46.1 µM]	-14.6%	-1.5%[46.1 µM]	-5.9%	-105.0*	2.2%
Cc1ccccc1Nc1nc(N)nc(COC(=O)CCS(=O)(=O)c2ccccc2)n1	-4.3%	28.4%	?	/	51.4	/
CCc1cccc2c(C(=O)CN3C(=O)NC(C)(c4cccc5ccccc45)C3=O)c[nH]c12 (configuration not stated)	?	?	?	?	53.6	?
OCc1ccc(O)c2ncccc12	?	-23.8%	?	/	-97.7*	?
C=CCN1C(=O)NC(=O)/C(=C/c2ccoc2)C1=O	7.0%	-0.4%	?	-3.8%	?	19.2%
COc1ccc(N2C(=O)CC(Sc3nnc(-c4ccccc4)o3)C2=O)cc1 (configuration not stated)	-1.0%	?	-29.8%	/	6.9	/
CCNc1ncc2nc(C)c(=O)n(C3CC3)c2n1	/	-14.6%	/	/	/	/
Cc1ccc(-c2nnc(SCC(=O)N/N=C/c3c(C)nn(-c4ccccc4)c3C)n2-c2ccccc2)cc1	?	-24.8%	?	-3.5%	-27.4	-6.5%
NC(=S)N/N=C/c1ccc(Br)o1	/	3.7%	/	?	?	?
Cc1cccc(C(=O)Nc2nc(-c3nnn(-c4cc(C)ccc4C)c3C)ns2)c1	-6.2%[46.1 µM]	?	/	-23.4%[7.34 µM]	-62.3*	-25.1%[7.34 µM]
CCn1c(-c2ccc(C)cc2)nn(CC(=O)NCCc2ccccc2)c1=S	?	10.9%	8.91µM*	-13.7%	-103.5*	-25.3%
O=C(CSc1nnc(-c2c[nH]c3ccccc23)o1)N1c2ccccc2CCc2ccccc21	?	/	?	?	-88.9*	?
COc1ccc(Nc2oc(-c3ccc(Cl)cc3)nc2C#N)cc1	-4.2%	76.0%	?	?	53.9	?
Cc1ccc(OCc2cc(C(=O)N(C)Cc3cnn(-c4ccccc4C)c3)no2)cn1	7.94µM*	0.0%	?	-19.0%	-26.4	-20.6%
CCOc1ccc(/C=C2\C(=O)c3ccccc3OC2c2ccccc2)cc1 (configuration not stated)	?	16.9%	-9.3%	/	-99.0*	/
Cc1ccc(-n2ncc(C(=O)NCCN3CCOCC3)c2C2CCN(C(=O)OC(C)(C)C)CC2)c(C)c1	-28.5%[46.1 µM]	-7.4%	/	-10.2%	-3.9	-5.5%
Cc1cc(C)c2c(c1)-c1c(ssc1=S)C(C)(C)N2C(=O)CN1C(=O)c2ccccc2C1=O	-7.5%	0.0%	3.98µM*	i	9.6	-10.4%
COc1ccccc1-c1ccnc(-n2ncc(C(=O)NC(c3cccnc3)C(F)(F)F)c2C)n1 (configuration not stated)	/	-23.8%	/	?	/	-26.7%
CC(=O)O[C@H]1C[C@@H]2OC3C=C(C)CCC3(C)[C@@]1(C)[C@@]21CO1 (some centres not stated)	/	/	0.447µM*	/	-98.2*	/
Cc1ccc(Cl)cc1N1CCN(C(=O)c2cc3ccc4cccnc4c3[nH]2)CC1	?	-11.5%	/	-5.6%	-70.0*	-3.0%
CCN(CC)S(=O)(=O)c1ccc(Cl)c(NC(=O)COC(=O)c2cccn2C)c1	-22.2%	12.6µM*	?	?	-38.3	-29.1%
COc1ccc(CN(Cc2ccccc2)C(C)=O)cc1COc1ccc(NC(C)=O)cc1	/	/	/	-0.8%	/	-26.6%
CCN(CC)S(=O)(=O)c1cc(NC(=O)c2cc(-c3ccccn3)nc3ccccc23)ccc1C	/	-28.7%	/	/	15.5	/
SMILES	LASV entry inh	FMDV antiviral	MARV entry inh	VACV mCherry inh	HCMV inh	Vaccinia Venus
O=C(CCCn1c2ccccc2c(=O)c2ccccc21)Nc1cccc(Cl)c1	?	?	/	-25.4%	-66.8*	-16.3%
COc1cccc(O)c1CN1CCC(C(=O)Nc2ccc(-c3cccc(C)c3)cc2)CC1	?	?	?	-20.7%	-30.8	?
[O-][N+](=NC1C=Cc2ccccc21)C1C=Cc2ccccc21 (configuration not stated)	/	/	/	?	/	7.2%
Cc1ccc(-c2cc(C(=O)N(C)Cc3cnn(C)c3C)c3cc(Br)ccc3n2)cc1	?	-8.3%	8.91µM*	-7.6%	5.7	-12.0%
COCOc1c2c(c(OCOC)c3c(OCOC)cccc13)C(=NNS(C)(=O)=O)C1=C2CCCC1	/	/	1.2%[14.2 µM]	/	/	/
COc1cccc(NC(=O)N2CC(=O)N3[C@@H](CO)[C@@H](c4ccc(Br)cc4)[C@@H]3C2)c1	/	/	/	/	-9.8	/
CC(C)(C)c1nnc(N/N=C/c2ccccc2O)n(N)c1=O	?	1.5%	?	2.82µM*	-101.7*	?
CC(C)c1ccc(C(=O)CC2(O)C(=O)N(CCc3ccccc3)c3ccc(Cl)cc32)cc1 (configuration not stated)	?	1.6%	?	?	-105.2*	-24.0%
Cc1ccc(NC(=O)c2nnn(CC(=O)Nc3ccccc3)c2N)cc1C	-16.6%	-1.4%	11.2µM*	-11.8%	-11.7	-21.0%
COc1ccc(Nc2cc(C)c3cc(NC(=O)Cc4c(F)cccc4Cl)ccc3n2)cc1	-14.4%[46.1 µM]	-29.3%	/	-11.4%	?	-19.9%
CCc1cc(-c2[nH]ncc2-c2nc3ccccc3n2C)c(O)cc1O	/	-45.3%	/	/	14.5	/
O=C1c2ccccc2-c2cccnc21	/	5.9%	/	/	-103.7*	/
CN1CCN(c2ccc(Nc3cc4c(cn3)cc(-c3cccc(F)c3)n4C)cc2)CC1	/	/	/	/	-21.2	/
O=[N+]([O-])c1cc2c(cc1/C=N/Nc1nc(Nc3ccccc3)nc(N3CCCCC3)n1)OCO2	1.4%	-4.0%	-25.5%	/	-75.4*	/
COc1ccc(-c2cc(C(C)=O)c(C)n2CCC(=O)NCc2ccc(F)cc2)cc1	-3.4%[46.1 µM]	-6.7%	/	-14.3%	?	-5.2%
COC(=O)c1ccccc1NC(=S)N(Cc1ccc2c(c1)OCO2)Cc1cc2ccc(C)cc2[nH]c1=O	-30.7%	-13.7%	?	-21.6%	?	-24.3%
COC(=O)c1[nH]c2cc(C)ccc2c1NC(=O)CN1CCOCC1	24.6%[46.1 µM]	9.0%	?	-28.8%	-30.3	13.2%
CCN1CCN(C(c2nnnn2Cc2ccc3c(c2)OCO3)C(C)C)CC1 (configuration not stated)	4.1%	-6.9%	-3.2%	/	56.9	/
N#CC(c1cccc(C(F)(F)F)c1)(c1ncc(C(F)(F)F)cc1Cl)N1CCOCC1 (configuration not stated)	?	-24.5%	-19.8%	/	-63.7*	/
COC(=O)[C@]12C[C@H](CC(=O)NCC34CC5CC(CC(C5)C3)C4)C(=O)N(CCC3=CCCCC3)C1=C[C@H](COCc1ccccc1)O[C@@H]2C	/	/	/	/	50.4	/

Bioassay records as filed in PubChem.
